Key:
[1] = test system: Vero E6 infected with SARS-CoV-2; experiment: morphology score (similarity to uninfected cells); higher = more like uninfected cells; settings: 24 h
[2] = test system: Vero E6 infected with SARS-CoV-2; experiment: SARS-CoV-2 infection rate relative to infected DMSO; higher = more infection, active = 60 or less; settings: 24 h

| SMILES | morphology score [1] | SARS-CoV-2 infection rate [2] |
| --- | --- | --- |
| Cc1ccc2nc(N)[nH]c(=O)c2c1Sc1ccncc1 [nolatrexed] (10 µM) | -0.166 | 108% (inactive) |
| CC[C@H](CC#N)OC(=O)N[C@@H](C)c1cccc(NC(=O)Nc2ccc(-c3cnco3)c(OC)c2)c1 (10 µM) | -0.000547 | 97% (inactive) |
| CC(Cc1ccc(O)cc1)NCC(O)c1cc(O)cc(O)c1 (stereo unspecified) [fenoterol] (10 µM) | -0.0121 | 106% (inactive) |
| CC1(C)S[C@@H]2[C@H](NC(=O)C(C(=O)O)c3ccccc3)C(=O)N2[C@H]1C(=O)O (stereo partly specified) [carbenicillin] (10 µM) | 0.0766 | 104% (inactive) |
| CC1(C)S[C@@H]2[C@H](NC(=O)[C@H](N)c3ccc(O)cc3)C(=O)N2[C@H]1C(=O)O [amoxicillin] (10 µM) | -0.146 | 102% (inactive) |
| CC(C)(O)C(Cl)(Cl)Cl [chlorobutanol] (10 µM) | 0.123 | 106% (inactive) |
| CC(=O)S[C@@H]1CC2=CC(=O)CC[C@]2(C)[C@H]2CC[C@@]3(C)[C@@H](CC[C@@]34CCC(=O)O4)[C@H]12 [spironolactone] (10 µM) | 0.291 | 98.5% (inactive) |
| O=C1NC(=O)C(c2cnc3ccccn23)=C1c1cn2c3c(cc(F)cc13)CN(C(=O)N1CCCCC1)CC2 (10 µM) | -0.436 | 105% (inactive) |
| Cc1ccccc1OCC(O)CO (stereo unspecified) [mephenesin] (10 µM) | 0.141 | 99.5% (inactive) |
| Cc1[nH]c2ccc(F)cc2c1-c1nc2c3cccnc3c3ncccc3c2[nH]1 (10 µM) | 0.21 | 102% (inactive) |
| CC(C)NCC(O)COc1cccc2[nH]c3ccccc3c12 (stereo unspecified) [carazolol] (10 µM) | -0.011 | 91.5% (inactive) |
| Nc1c(Br)cc(Br)cc1CN[C@H]1CC[C@H](O)CC1 [ambroxol] (10 µM) | -0.155 | 114% (inactive) |
| Cc1sc2c(c1C)C(c1ccc(Cl)cc1)=N[C@@H](CC(=O)Nc1ccc(OCCOCCOCCOCCNc3cccc4c3C(=O)N(C3CCC(=O)NC3=O)C4=O)cc1)c1nnc(C)n1-2 (stereo partly specified) (10 µM) | -0.0682 | 100% (inactive) |
| CO/N=C(\C(=O)N[C@@H]1C(=O)N2C(C(=O)O)=C(COC(N)=O)CS[C@H]12)c1ccco1 (10 µM) | 0.0841 | 98.5% (inactive) |
| CCCNS(=O)(=O)Nc1ncnc(OCCOc2ncc(Br)cn2)c1-c1ccc(Br)cc1 [macitentan] (10 µM) | -0.0952 | 112% (inactive) |
| CC1=C(/C=C/C(=C/C=C/C(C)=C/C(=O)O)c2ccc(C)cc2)C(C)(C)CCC1 (10 µM) | 0.171 | 106% (inactive) |
| COc1cc(C)[nH]c(=O)c1CNC(=O)c1c(C)n([C@H](C)C2CCOCC2)c2ccccc12 (10 µM) | 0.0908 | 96.5% (inactive) |
| N=C(N)N [guanidine] (0.833333 µM) | -0.293 | 118% (inactive) |
| CC(C)C[C@@H]1NC(=O)[C@@H](C(C)C)NC(=O)[C@@H]2CCCN2C(=O)[C@@H](CC(=O)O)NC(=O)[C@@H](Cc2c[nH]c3ccccc23)NC1=O (10 µM) | 0.163 | 103% (inactive) |
| CO[C@H]1CC[C@@H](C(=O)c2ccc3nc4c(cc3c2)CCCO4)CC1 (10 µM) | 0.0672 | 104% (inactive) |
| COC(=O)[C@H](Cc1cccc(C(=N)N)c1)[C@@H](C)NC(=O)c1ccc(-c2cc[n+]([O-])cc2)cc1 [otamixaban] (10 µM) | -0.0764 | 100% (inactive) |
| CCOC(=S)SSC(=S)OCC [dixanthogen] (10 µM) | -0.0377 | 106% (inactive) |
| CC(C)(C)NC[C@H](O)COc1nsnc1N1CCOCC1 [timolol] (10 µM) | -0.002 | 98.5% (inactive) |
| c1cc(Nc2cc(C3CC3)n[nH]2)nc(Nc2ccc3[nH]cnc3c2)n1 (0.833333 µM) | -0.282 | 110% (inactive) |
| c1ccc2c(c1)sc1ccccc12 [dibenzothiophene] (10 µM) | 0.0443 | 105% (inactive) |
| CC(=O)O[C@H]1Cc2ccccc2N(C(N)=O)c2ccccc21 [eslicarbazepine-acetate] (10 µM) | 0.137 | 106% (inactive) |
| Cc1cc(C)c2c(N)c(C(=O)NCc3ccc(Cl)cc3)sc2n1 (10 µM) | 0.0846 | 99% (inactive) |
| C[C@@H]1NC(C)(C)CO[C@@]1(O)c1cccc(Cl)c1 [radafaxine] (10 µM) | -0.0433 | 110% (inactive) |

Source: the supplement of paper PMC13380429
